In general, inhibition refers to the relative decrease from the control value, in per cent.

Each structure is given as a SMILES string. The campaign covered roughly 330,000 compounds. About 4,600 (1.4%) were called active. This is one part of a sample in which actives are shown more often than they occur.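 How the source made its calls: active means inhibition of 40% or more at the single tested concentration; inactive means the rest.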

This experiment can be described thus: growth inhibitors of isogenic TIM10 control yeast, primary screen, counter-screen for tim10-1 yeast inhibitor project, luminescence, uHTS (AID 463195).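 Further: wild-type TIM10 isogenic control strain grown at permissive 25 °C; 0% = DMSO yeast wells and 100% = minimal medium wells without yeast.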 The following applies: S. cerevisiae TIM10 strain growth, BacTiter-Glo luminescence, 24 h; at 10 µM; active compounds read high. (Counterscreens check selectivity or assay interference.)
As to `COc1ccc(C)cc1NC(=O)C(Sc1ccccc1)c1ccccc1` (stereo not given), the inhibition was 2.49% (inactive).
Consider `CCOC(=O)c1cc2c(=O)[nH]c(C(Cl)(Cl)Cl)nc2o1`, for which the inhibition was 1.82% (inactive).
In the case of `Cc1ccc(C(=O)OCC(=O)NCc2cc(C)c(O)c(C)c2)cc1S(=O)(=O)N1CCCCC1`, the inhibition is 0.371% (inactive).
`Cc1ccccc1OCC(=O)Nc1ccc(N2CCN(C(=O)C(C)C)CC2)c(Cl)c1`: the inhibition was 65.5% (active).
Under `CCOCCCN1C(=O)C2C(C(=O)Nc3ccc(OCC)cc3)C3C=CC2(O3)C1C(=O)NC1CCCCC1` (stereo not given) stands 5.11% (inactive).
As to `C/C(=N/NC(=O)c1ccncc1)c1ccc2c(c1)OCO2`, the inhibition is -3.5% (inactive).
With `O=C(NC1(C(F)(F)F)NC(=O)N(C2CCCCC2)C1=O)c1ccco1` (stereo not given), the inhibition is -5.03% (inactive).
Regarding `Cc1[nH]c2ccccc2c1C(=O)COC(=O)c1c(-c2ccccc2)noc1C`, the inhibition was 48.3% (active).
For the molecule `Cc1ccc(S(=O)(=O)N2CCOCC2)cc1C(=O)NC(=S)N(Cc1ccccc1)C(C)C`, the inhibition was 15.5% (inactive).
On to `C#CCOCCOCCOCCNc1nc(N2CCN(C(=O)[C@H](CCC(=O)O)n3cc(C(N)CO)nn3)CC2)nc(N2CCN(C(=O)[C@H](CCCCN)n3cc(C(N)CC(C)C)nn3)CC2)n1` (stereo not given in full), for which the inhibition is -1.57% (inactive).
With `CSc1ccc(CN(C)CC(=O)NCc2ccc(F)cc2)cc1`, the inhibition is -1.15% (inactive).
Turning to `COc1ccc(N2C(=O)CC(SC(C)C)C2=O)cc1` (stereo not given), the inhibition is 5.36% (inactive).
On to `O=C(CN1CCC(O)(c2ccccc2)CC1)Nc1ccc2c(c1)OCCO2`, for which the inhibition is -4.11% (inactive).
For `O=C(Cc1ccccc1)NC(=S)Nc1ccc(N2CCCCC2)cc1` the value was 40.2% (active).
For `Cc1ccc(C(=O)COc2cccc(NC(=O)c3ccco3)c2)cc1`, the inhibition was 54% (active).
Regarding `CC(OC(=O)c1cc2ccccc2o1)C(=O)Nc1ccc(N2CCOCC2)cc1` (stereo not given), the inhibition is 3.94% (inactive).
For `Cc1cc(C)nc(SCc2ccccc2C#N)n1` the value was 14.7% (inactive); for `COc1ccc(C(=O)CCC(=O)Nc2ccc(Cl)cc2)cc1`, -25.2% (inactive); for `Cc1cc(-c2nnc(SCC(=O)Nc3ccc(S(N)(=O)=O)cc3)n2N)n[nH]1`, -1.79% (inactive).
For the molecule `Cc1nc(C)c(-c2nnc(-c3cccc(S(=O)(=O)N(C)C)c3)o2)cc1C(=O)NN`, the inhibition is 11.6% (inactive).
Turning to `CSc1ccccc1NC(=O)c1cc(C2CC2)on1`, the inhibition is 7.03% (inactive).
`CCOC(=O)C1CN(S(=O)(=O)c2ccc(OC)cc2)c2cc(Cl)ccc2O1` (stereo not given): the inhibition was 15.1% (inactive).
Consider `Cc1cc(-c2ccccc2)nc(N2CCC(C(=O)NC34CC5CC(CC(C5)C3)C4)CC2)n1`, for which the inhibition is 19.8% (inactive).
With `CCCc1[nH]nc2c1C(c1ccc(Br)s1)C(C#N)=C(N)O2` (stereo not given), the inhibition is 66.7% (active).
On to `C=CC[C@H](CC(=O)OC(C)(C)C)C(=O)OC[C@H]1CCCN1C(=O)[C@H](CC=C)CC(=O)N(CCO)Cc1ccccc1`, for which the inhibition was 4.94% (inactive).
For `Cc1ccc2c(N)c(C(=O)c3ccccc3)sc2n1` the value was 36.2% (inactive); for `COC(C[C@@H]1O[C@@H]1C(=O)[C@@H](C)OCc1ccccc1)OC`, 3.69% (inactive); for `Cc1cc(C)cc(OCC(=O)O/N=C(\N)Cc2ccc([N+](=O)[O-])cc2)c1`, 18.5% (inactive).
With `Cc1cc(C(=O)CC#N)c(C)n1CC(F)(F)F`, the inhibition was -1.63% (inactive).
Turning to `CC1CCN(Cc2nc3c(c(=O)n(C)c(=O)n3C)n2CCc2ccccc2)CC1`, the inhibition was 3.96% (inactive).
With `CC1CC(C)(C)NC(=S)N1CCC(=O)N1CCN(Cc2ccccc2)CC1` (stereo not given), the inhibition was -2.23% (inactive).
In the case of `CCOC(=O)C(CCOc1cccc(CC)c1)C(=O)OCC`, the inhibition is 9.43% (inactive).
For `Cn1c(CC2Sc3ccccc3NC2=O)nnc1SCC(=O)c1ccc(Cl)cc1` (stereo not given) the value was 2.41% (inactive); for `Cc1nn(Cc2ccc(Cl)c(Cl)c2)c(C)c1NC(=O)c1cc(C2CC2)on1`, 43% (active); for `Cc1ccc(/C(N)=N/OC(=O)COc2ccc(Cl)c(C)c2)cc1`, 30.7% (inactive).
Consider `COc1ccc(C(C)(C)C)cc1NC(=O)CCN1C(=O)C2CCCCC2C1=O` (stereo not given), for which the inhibition is 24.4% (inactive).
For `COc1ccccc1-n1ccnc(SCC(=O)NC2CCCCC2)c1=O` the value was 15.4% (inactive).
For `CC(C)(C)c1cc(C(=O)N/N=C/c2ccc([N+](=O)[O-])s2)n[nH]1` the value was 22% (inactive); for `Cc1cc(OC(=O)c2c(Cl)cccc2Cl)nc(C)n1`, -1.42% (inactive); for `C/C(N)=C(/C#N)C(=O)COC(=O)c1cc(-c2ccc(C)cc2)nc2ccccc12`, 23.8% (inactive).
Take `COC(=O)c1c(NC(=O)CSc2nncs2)sc2c1CCCCC2`: the inhibition is 43.7% (active).
On to `C/C(=N/NC(=S)Nc1ccccc1)c1ccc2c(c1)OCO2`, for which the inhibition was 43.2% (active).
As to `COc1ccccc1N1N=C(c2cccs2)CC1c1ccccc1` (stereo not given), the inhibition is 23% (inactive).
For `O=C(CCNS(=O)(=O)c1ccc(Br)cc1)NCC1CCCO1` (stereo not given) the value was -3.43% (inactive); for `Cc1cc(N=Nc2ccc3ccccc3c2)ccc1O`, 74.2% (active); for `COc1ccc(C(CNC(=O)COc2ccc([N+](=O)[O-])cc2)N2CCCCC2)cc1` (stereo not given), 8.46% (inactive).
For `COc1ccc(O)c(C(=O)c2cnc3c(c2)c(-c2ccc(F)cc2)c(C#N)c(=O)n3C)c1` the value was 40.2% (active); for `CCN(CC(=O)NC(C)C)C(=O)c1cc(S(=O)(=O)N2CCCCC2)ccc1N1CCCCC1`, -4.18% (inactive); for `O=C(CN1CCN(C2CCCCC2)CC1)Nc1ccccc1N1CCCCC1`, 4.11% (inactive).
As for `O=C(O)CCc1nc2cc(Cl)ccc2n(Cc2ccccc2)c1=O`, the inhibition was 21.5% (inactive).
Under `COc1ccc(C(=O)N2CCCC(C(=O)c3ccccc3OC)C2)cc1OC` (stereo not given) stands 1.3% (inactive).
On to `O=C(CCNC(=O)c1ccc(Br)cc1)NCCCc1ccccc1`, for which the inhibition is -4.58% (inactive).
For the molecule `Cc1onc(NC(=O)c2ccc([N+](=O)[O-])o2)c1Br`, the inhibition was 46.6% (active).
Under `O=C(Nc1cccc(F)c1)[C@@H]1CCCN1` stands -11.2% (inactive); under `O=C(CCN1C(=O)[C@@H]2Cc3ccccc3CN2C1=O)NCc1ccccc1`, 4.78% (inactive).
Take `O=C(NCCc1c[nH]c2ccccc12)c1cccc(Br)c1`: the inhibition was 4.34% (inactive).
As for `Cc1cc(C)c(C)c(S(=O)(=O)Nc2ccc(O)cc2)c1C`, the inhibition is 11.4% (inactive).
For the molecule `COc1ccc(C(=O)Nc2ccc(-n3nncc3C(C)(C)C)cc2)cc1`, the inhibition was 53.1% (active).
On to `Cc1cccc(C)c1NC(=O)N1CC(C)OC(C)C1` (stereo not given), for which the inhibition was -0.538% (inactive).
For `Cc1ccccc1OCC(=O)Nc1ccc2c(c1)ncn2C` the value was 2.51% (inactive); for `C[C@@H]1CC[C@@]2(OC1)O[C@H]1C[C@H]3[C@@H]4CC=C5C[C@@H](O)[C@H](O)C[C@]5(C)C4CC[C@]3(C)[C@H]1[C@@H]2C` (stereo not given in full), -10.1% (inactive).
Turning to `CCn1c(=O)c([N+](=O)[O-])c(NCc2ccc3c(c2)OCO3)c2ccccc21`, the inhibition is 15.2% (inactive).
`COCCNC(=S)N(CCc1c(C)[nH]c2ccc(C)cc12)Cc1cccnc1`: the inhibition was -1.03% (inactive).
As to `CC(=O)C[C@H](O)CC(=O)[C@@H]1OC(=O)[C@@H](C)C/C=C\Cc2ccccc21`, the inhibition is 4.22% (inactive).
As to `COc1ccc(-c2n[nH]c(C)c2-c2ccccc2OC)c(O)c1`, the inhibition was 25.2% (inactive).
Take `COc1cc2ccccc2cc1C(=O)Nc1ccc(NC(=O)c2cccs2)cc1`: the inhibition is -34.6% (inactive).
For `COc1cccc(NC(=O)C(=O)c2cn(CC(=O)N3CCOCC3)c3ccccc23)c1`, the inhibition was 11.5% (inactive).
For `Cc1ccc(C(=O)Nc2ccc(NC(=O)c3cccs3)cc2)c(C)c1`, the inhibition is -11.8% (inactive).
For the molecule `Clc1ccc(C2=CSC3=Nc4cccc5cccc(c45)N23)cc1`, the inhibition was 21.2% (inactive).
Under `Cn1c(-c2sccc2OCc2cccc(C(F)(F)F)c2)n[nH]c1=S` stands 42.2% (active).
Regarding `COc1ccc(Cn2c(-c3ccc(Cl)cc3)c[n+]3ccccc23)cc1`, the inhibition was 45.6% (active).
As for `O=C(CCCN1C(=O)CCC1=O)Nc1ccc(Cl)c(C(F)(F)F)c1`, the inhibition was -0.757% (inactive).
For `O=C(Nc1nnc(SCc2c(Cl)cccc2Cl)s1)c1cccc([N+](=O)[O-])c1` the value was -29.2% (inactive).
Consider `COc1ccc(N2CCN(C(=O)/C(C#N)=C/c3ccccc3)CC2)cc1`, for which the inhibition is 36% (inactive).
Regarding `Nc1cccc(S(=O)(=O)Nc2ccc(SC(F)F)cc2)c1`, the inhibition was 15.6% (inactive).
